# Experimental data as given in PubChem BioAssay (Tox21).
# Records with an inconclusive call do not appear. Entries that show only a call come without a potency. Some structures have more than one record in an assay (separate samples or runs), and their calls can disagree. Activity calls are given as the source filed them. The call rests on the fitted dose curve.
# Assay: qHTS assay to identify small molecule agonists of the AP-1 signaling pathway - cell viability counter screen (AID 1159525); further: nearly all actives have a fitted effect of over 55% in size
# Details: ME-180 (cervical carcinoma) AP-1-bla cells viability, ATP luminescence, 5 h; series mostly up to 76.8 µM
# From the text: National Center for Advancing Translational Sciences [NCATS]
# NIH Chemical Genomics Center [NCGC]
# U.S. Environmental Protection Agency [EPA]
# National Institutes of Environmental Health Sciences [NIEHS]
# National Toxicology Program [NTP]
# U.S. Food and Drug Administration [FDA]
# Activator protein-1 (AP-1), a transcription factor, plays an important role in tumor genesis by regulating genes involved in cell proliferation, differentiation, apoptosis, and angiogenesis. AP-1 activity is induced by a complex network of signaling pathways that involves extracellular signals, such as growth factors. The AP-1 protein complex formed from c-Fos and c-Jun binding to the AP-1 response element results in transcriptional activation of genes containing such elements within their promoter.
# Low molecular weight molecules have been discovered and developed to modulate various components of these signaling pathways, for example, MAP kinase inhibitors. However, many points of pathway modulation remain untested due to the lack of chemical probes making this signaling locus of general interest.
# Using a beta-lactamase reporter-gene under control of the AP-1 response element, a cell-based assay [CellSensor(TM) AP-1-bla ME-180 developed by Invitrogen Corp.] was used to measure EGF-induced signaling. The Tox21 10K library compounds were measured for their ability to positively modulate the action of EC50 EGF on reporter gene activity. Compounds were screened in a 15-pt titration series in 1536-well format. The cytotoxicity of the Tox21 compound library against this cell line was tested in parallel by measuring the intra cellular ATP content in the same wells.
# Tox21 Assay Protocol Summary:
# 2500 cells/5uL in Opti-MEM medium containing 0.5% dialyzed FBS, 0.1 mM NEAA, 1 mM sodium pyruvate and 10 mM HEPES was dispensed into 1536-well black wall/clear bottom plates using a Multidrop dispenser and cells were cultured at 37 degrees Celsius overnight. Next day 23 nL of compounds dissolved in DMSO, positive controls or DMSO were delivered to each well using a pin tool. The plates were incubated at 37 degrees Celsius for 5 hours. 1 uL of LiveBLAzerTM B/G FRET substrate (Solution A+B+C+D) was added to each well using a Flying Reagent Dispenser. After incubated at room temperature for 2.5 hours the plates were measured on an EnVision plate reader at Excitation 405nm, Emission1=460nm and Emission 2=530nm. The %Activity was determined from the ratio of 460nm/530nm.
# After the plates were read for Beta-Lactamase assay on Envision; 3 ul Cell Titer Glo (Promega) was added to measure the cytotoxicity and the plates were then incubated at RT in dark for 30 min. The luminescence was read on ViewLux (Perkin Elmer, Shelton, CT) using 6 sec exposure. ViewLux data was expressed as relative luminescence units.
# For primary data analysis, raw plate reads for each titration point were first normalized relative to […] EGF control (100%) and DMSO only wells (basal, 0%).
# For primary data analysis for viability assay, raw plate reads for each titration point were first normalized Tetra n-octyl ammonium bromide control (-100%) and DMSO (control, 100%).
# Potency means the concentration at half of the fitted maximal effect.
Compound,Potency,"viability change, negative = cytotoxic"
CC1=NC(C)OC1C (stereo not given),inactive,
CCOc1nc2cccc(C(=O)OC(C)OC(=O)OC3CCCCC3)c2n1Cc1ccc(-c2ccccc2-c2nn[nH]n2)cc1 (stereo not given),27.5 µM (active),
Clc1ccc2nsnc2c1NC1=NCCN1,inactive,
CC1=C(/C=C/C(C)=C/C=C/C(C)=C/C=O)C(C)(C)CCC1,34.5 µM (active),
CCCCC(CC)COP(=O)(O)OCC(CC)CCCC (stereo not given),inactive,
CNc1ccc(O)cc1,24.5 µM (active),
CC(C)(C)C(=O)OCOC(=O)C1N2C(=O)CC2S(=O)(=O)C1(C)C (stereo not given),inactive,
CC(C)c1ccc2c(c1)CC[C@H]1[C@](C)(CN)CCC[C@]21C,54.9 µM (active),
Oc1ccc(Cl)cc1Sc1cc(Cl)ccc1O,54.8 µM (active) and inactive,
OC1(c2ccc(Cl)c(C(F)(F)F)c2)CCN(CCCC(c2ccc(F)cc2)c2ccc(F)cc2)CC1,9.52 µM (active),
CCOC(=O)O[C@]1(C(=O)OCCl)CC[C@H]2[C@@H]3CCC4=CC(=O)C=C[C@]4(C)[C@H]3[C@@H](O)C[C@@]21C,inactive,
CCN1/C(=C/C=C/c2sc3ccccc3[n+]2CC)Sc2ccccc21,,-11.9% [at 15.8 µM] (inactive)
Clc1ccc2n[nH]nc2c1,inactive,
CCOC(=O)/C=C(C)/C=C/C=C(C)/C=C/c1c(C)cc(OC)c(C)c1C,inactive,
CC(=O)SC[C@@H](Cc1ccccc1)C(=O)NCC(=O)OCc1ccccc1,inactive,
O=C1c2c(O)ccc(Nc3ccc(CCO)cc3)c2C(=O)c2c([N+](=O)[O-])ccc(O)c21,inactive,
C=CC(=O)OCC(CO)(COCC(COC(=O)C=C)(COC(=O)C=C)COC(=O)C=C)COC(=O)C=C,24.2 µM (active),
CSc1cnc(C)cn1,inactive,
CCCCCCCCCCn1cc[n+](CCCCCCCCCC)c1C,39 µM (active),
CC(C)C(C)(C)C(C)(C)C(C)(C)S,inactive,

Compound,Potency,"viability change, negative = cytotoxic"
CCCCc1oc2ccc(NS(C)(=O)=O)cc2c1C(=O)c1ccc(OCCCN(CCCC)CCCC)cc1,19 µM (active),
Cc1c(C)c2c(c(C)c1O)CCC(C)(COc1ccc(CC3SC(=O)NC3=O)cc1)O2 (stereo not given),inactive,
OCCN(CCO)c1nc(N2CCCCC2)c2nc(N(CCO)CCO)nc(N3CCCCC3)c2n1,inactive,
Nc1c2ccccc2nc2ccccc12,inactive,
O=[N+]([O-])c1cc(Cl)c(Cl)c(Cl)c1Cl,inactive,
CCC(C)(C)C1CCCCC1OC(C)=O (stereo not given),inactive,
Cc1cccc2c1cc1ccc3cccc4ccc2c1c34,inactive,
O=Cc1cc(O)ccc1Br,inactive,
C[C@@H]1C[C@H]2[C@@H]3CCC4=CC(=O)C=C[C@]4(C)[C@@]3(Cl)[C@@H](O)C[C@]2(C)[C@@]1(OC(=O)c1ccco1)C(=O)CCl,inactive,
CN(C)c1ccc(SC#N)cc1,inactive,
N=C1N=C(N)c2ccccc21,inactive,
CN1CCC(Nc2ncc3ncnc(Nc4ccc(F)c(Cl)c4)c3n2)CC1,inactive,
CCCC(=O)OC[C@@H](OC(=O)CCC)[C@@H](OC(=O)CCC)[C@H](Cn1c2nc(=O)[nH]c(=O)c-2nc2cc(C)c(C)cc21)OC(=O)CCC,inactive,
CCCCCOC(=O)CCCC,inactive,
CCCCN1C(=O)[C@@H]([C@H](O)C2CCCCC2)NC(=O)C12CCN(Cc1ccc(Oc3ccc(C(=O)O)cc3)cc1)CC2,inactive,
NNc1nc(-c2ccc(N)cc2)cs1,inactive,
Oc1ccc(C2(c3ccc(O)cc3)CC3CC2C2CCCC32)cc1 (stereo not given),41.9 µM (active),
CCCC(c1cc(C(C)(C)C)c(O)cc1C)c1cc(C(C)(C)C)c(O)cc1C,7 µM (active),
S=c1[nH]c2ccccc2s1,inactive,
CCCCCCCCOc1ccccc1C(=O)Nc1ccc(C(=O)OCC[N+](C)(CC)CC)cc1,26.8 µM (active),
